Data from PubChem BioAssay (Tox21).
Records with an inconclusive call do not appear. Unmarked numbers belong to inactive results. The source made the active and inactive calls. Calls follow the shape of the full dose curve.
% is scaled to controls: 0 for no effect and ±100 for the full control effect; potency is read from the fitted curve at half-maximal effect.

The compounds below were run against 5-hydroxytryptamine receptor 2A (Homo sapiens) (UniProt P28223) (assay: 5-hydroxytryptamine receptor 2A (HTR2A) small molecule antagonists, cell-based qHTS assay (AID 1963586; also: nearly all actives have a fitted effect of over 45% in size)). Conditions: HTR2A-CHO cells, DOI-induced calcium flux, fluorescence; series mostly up to 61.5 µM; activity, negative = inhibition: at the top concentration.
Chain of 5-hydroxytryptamine receptor 2A (Homo sapiens) (P28223 whole entry, looked up): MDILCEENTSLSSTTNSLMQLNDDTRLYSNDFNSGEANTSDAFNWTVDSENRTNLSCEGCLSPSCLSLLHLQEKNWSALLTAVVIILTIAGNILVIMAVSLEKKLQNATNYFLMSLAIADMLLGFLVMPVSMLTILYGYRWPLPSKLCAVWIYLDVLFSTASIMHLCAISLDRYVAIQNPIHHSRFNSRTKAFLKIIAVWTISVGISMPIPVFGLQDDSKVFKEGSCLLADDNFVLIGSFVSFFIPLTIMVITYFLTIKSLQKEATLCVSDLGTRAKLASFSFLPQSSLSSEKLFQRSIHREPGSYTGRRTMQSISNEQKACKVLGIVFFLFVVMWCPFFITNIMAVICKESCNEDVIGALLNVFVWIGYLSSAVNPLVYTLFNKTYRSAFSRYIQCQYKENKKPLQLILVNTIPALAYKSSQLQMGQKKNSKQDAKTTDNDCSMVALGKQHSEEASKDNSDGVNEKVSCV
From the text: National Center for Advancing Translational Sciences [NCATS]
Division of Preclinical Innovation [DPI]
U.S. Environmental Protection Agency [EPA]
National Institutes of Environmental Health Sciences [NIEHS]
National Toxicology Program [NTP]
U.S. Food and Drug Administration [FDA]
The HTR2A receptor is a subtype of the 5-HT2 receptor that belongs to the serotonin receptor family and is a G protein-coupled receptor (GPCR). The HTR2A-CHO cell line stably expressing human 5-hydroxytryptamine receptor 2A (HTR2A) can be used for screening antagonists of interactions between 5-HT2 and its ligands. The HTR2A-CHO calcium flux assay is a homogeneous fluorescence-based assay for detecting the intracellular calcium level using FDSS kinetic plate reader system.
Tox21 Assay Protocol Summary:
HTR2A-CHO cells were dispensed at 2000 cells/3uL/well in 1536-well black-clear bottom plates using a Multidrop Dispenser. After the assay plates were incubated at a 37 C/5% CO2 incubator for 18 h, 3 uL of Dye Loading Buffer was transferred to the assay plate by a Flying Reagent Dispenser. The assay plates were incubated at 37 C for 1h. For antagonist mode, 23 nL of compounds dissolved in DMSO, positive controls or DMSO only was transferred to the assay plate by a pin tool. After 5 min incubation at room temperature, 1.5 uL of 4-Iodo-2,5-dimethoxy-alpha-methylbenzeneethanamine hydrochloride (DOI) at 4nM was added to each well. The fluorescence intensity in the plates was measured using FDSS 7000EX kinetic plate reader for 3 min at 1 sec intervals.
For `CSc1ccc(C=O)cc1`, the “activity, negative = inhibition” value was 55.9%. For `CCC1(c2cnc[nH]2)Cc2ccccc2C1`, the “activity, negative = inhibition” value was -18.8% [at 28.5 µM]. For `O=C(Nc1ccccc1)OCC(CN1CCCCC1)OC(=O)Nc1ccccc1` (stereo not given), the “activity, negative = inhibition” value was -1.38% [at 28.5 µM]. `CC(C)(C)c1cc(CO)cc(C(C)(C)C)c1O` was tested, and the “activity, negative = inhibition” value was 99.8%. In the case of `COc1nc(C)nc(N)n1`, the “activity, negative = inhibition” value is reported as 3.18%. `Oc1cccc2c(O)cccc12` was tested, and the “activity, negative = inhibition” value was 0.247%. `CCCCCCCCCCCCCOS(=O)(=O)O` was tested, and the Potency was 42.1 µM (active). In the case of `CCCCCCOC(=O)CCCCCCCC(=O)OCCCCCC`, the “activity, negative = inhibition” value is reported as 4.29%. In the case of `C[N+]1(C)CCC(OC(=O)C(O)(c2ccccc2)C2CCCC2)C1` (stereo not given), the “activity, negative = inhibition” value is reported as -5.97% [at 28.5 µM]. For `OC/C(Br)=C(\Br)CO`, the “activity, negative = inhibition” value was 48.9%. With `COc1ccc(/C=N/NC(=O)c2ccncc2)cc1OC` the “activity, negative = inhibition” value was 5.56% [at 28.5 µM]. For `c1ccc(C[n+]2cccc3ccccc32)cc1`, the “activity, negative = inhibition” value was 2.69%. For `COC(=O)[C@H]1[C@H]2C[C@@H]3c4[nH]c5cc(OC)ccc5c4CCN3C[C@H]2C[C@@H](OC(=O)/C=C/c2ccc(O)c(OC)c2)[C@@H]1OC`, the “activity, negative = inhibition” value was 429% [at 28.5 µM]. `C[C@H](CCC(=O)O)[C@H]1CC[C@H]2[C@@H]3CC[C@@H]4C[C@H](O)CC[C@]4(C)[C@H]3C[C@H](O)[C@]12C` was tested, and the “activity, negative = inhibition” value was -13.8%. In the case of `COC(C)CCO` (stereo not given), the “activity, negative = inhibition” value is reported as -3.61%. `O=C(Oc1ccccc1)c1ccc2ccccc2c1O` was tested, and the “activity, negative = inhibition” value was 0.996%. For `CN(C)[C@@H]1C(=O)C(C(N)=O)=C(O)[C@@]2(O)C(=O)C3=C(O)c4c(O)cccc4C[C@H]3C[C@@H]12`, the “activity, negative = inhibition” value was 4.53% [at 28.5 µM]. `O=C(O)CC(=O)C(=O)O` was tested, and the “activity, negative = inhibition” value was -1.63%. With `COc1ccccc1OCC1CNC(=O)O1` (stereo not given) the “activity, negative = inhibition” value was -19.7% [at 28.5 µM]. In the case of `CCN(CC)CCCN(c1ccccc1)C1Cc2ccccc2C1`, the Potency is reported as 11.6 µM (active). `CCCCOC(=O)CCCCC(=O)OCCCC` was tested, and the “activity, negative = inhibition” value was -5.49%. With `Nc1nc2ccc([N+](=O)[O-])cc2s1` the Potency was 3.75 µM (active). In the case of `O=C(O)CCc1nc2ccccc2[nH]1`, the “activity, negative = inhibition” value is reported as -0.669% [at 28.5 µM]. `CC(=O)c1ccc2c(c1)Cc1ccccc1-2` was tested, and the “activity, negative = inhibition” value was 7.69%. In the case of `CSc1ccc(Oc2ccc(S(N)(=O)=O)cc2CN(C)C)cc1C`, the “activity, negative = inhibition” value is reported as -4.63%. With `O=C(Nc1cccc(Cl)c1)OCC#CCCl` the “activity, negative = inhibition” value was -11.2%. `CC1=Nc2ccccc2C1(C)C` was tested, and the “activity, negative = inhibition” value was 2.31%. `O=C1N=C(O)CN1/N=C/c1ccc(-c2ccc([N+](=O)[O-])cc2)o1` was tested, and the Potency was “inactive”. For `CN(c1nccc(=O)[nH]1)C1CCN(c2nc3ccccc3n2Cc2ccc(F)cc2)CC1`, the “activity, negative = inhibition” value was -4.74% [at 28.5 µM]. With `N#Cc1nc(Cl)c(Cl)c(Cl)c1Cl` the “activity, negative = inhibition” value was -4.5%. `O=C(O)c1ccccc1C(=O)OCc1ccccc1` was tested, and the “activity, negative = inhibition” value was 1.43%. In the case of `COc1cc2ncnc(Nc3ccc(F)c(Cl)c3)c2cc1OCCCN1CCOCC1`, the “activity, negative = inhibition” value is reported as 7.72% [at 28.5 µM]. For `COc1cc(Cc2cnc(N)nc2N)cc(OC)c1OC`, the Potency was “inactive”. With `CC(CC=O)CCCC(C)(C)O` (stereo not given) the “activity, negative = inhibition” value was -9.31%. In the case of `O=C(O)c1nc(Cl)c(Cl)c(Cl)c1Cl`, the “activity, negative = inhibition” value is reported as -0.458%. For `COC(C)=O`, the “activity, negative = inhibition” value was -7.77%. In the case of `CCNCCO`, the “activity, negative = inhibition” value is reported as 7.25%. `C[C@@H]1C[C@H]2[C@@H]3C[C@H](F)C4=CC(=O)C=C[C@]4(C)[C@@]3(F)[C@@H](O)C[C@]2(C)[C@@]1(O)C(=O)CO` was tested, and the “activity, negative = inhibition” value was -7.5% [at 28.5 µM]. For `COCCOc1cc2cc(C(=O)NC3CCN(C(C)C)CC3)n(CC(=O)Nc3ccc(Cl)cn3)c2cn1`, the “activity, negative = inhibition” value was -7.65%. With `CCc1ccc(C)cc1` the “activity, negative = inhibition” value was 7.4%.
